The record followed here is PubChem BioAssay AID1851 (National Center for Advancing Translational Sciences (NCATS), 2009).

Where “and” joins values, the source holds several entries; their conditions need not be identical. Identical values can stand only once. In all, about 16,000 compounds went through this assay and about 4,000 (25%) were called active. Inconclusive results (about 26%) are left out. Calls follow the shape of the dose curve; as a rule, active = well fitted curve in the direction sought with a large enough effect; inconclusive = small, poorly fitted or top-dose-only effect, or effect the other way; inactive = no such curve, though single readings can be large or run the other way. Not all results are given here. A structure can be active in one record and inactive in another.
% is scaled to controls: 0 for no effect and ±100 for the full control effect.

The target of the assay is Cytochrome P450 2C9 (Homo sapiens) (UniProt P11712). Briefly: Cytochrome panel assay with activity outcomes. To be noted: recombinant CYP, pro-luciferin dealkylation, luminescence, p450-cyp2c9; series mostly up to 57.1 µM.
Sequence of Cytochrome P450 2C9 (Homo sapiens) (P11712 whole entry, looked up): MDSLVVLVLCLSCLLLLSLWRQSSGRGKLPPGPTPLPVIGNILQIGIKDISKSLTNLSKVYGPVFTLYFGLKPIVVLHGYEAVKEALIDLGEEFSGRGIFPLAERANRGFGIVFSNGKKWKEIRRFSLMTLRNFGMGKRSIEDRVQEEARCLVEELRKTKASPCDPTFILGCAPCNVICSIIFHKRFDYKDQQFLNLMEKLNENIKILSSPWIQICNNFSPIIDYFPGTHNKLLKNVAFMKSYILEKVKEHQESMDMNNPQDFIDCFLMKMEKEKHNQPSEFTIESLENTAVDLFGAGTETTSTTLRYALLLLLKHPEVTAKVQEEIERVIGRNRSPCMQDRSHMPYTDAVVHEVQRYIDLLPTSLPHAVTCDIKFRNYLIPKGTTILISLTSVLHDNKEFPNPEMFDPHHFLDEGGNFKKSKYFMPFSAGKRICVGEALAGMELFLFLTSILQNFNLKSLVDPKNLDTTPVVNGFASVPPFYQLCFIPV
As for `CC[C@]1(c2cccc(O)c2)CCCCN(C)C1`, the activity, negative = inhibition entry was “inactive”.

Consider `CC1=NN=C(c2ccc(N)cc2)c2cc3c(cc2C1)OCO3`, for which the AC50 entry is “inactive and 1.26 µM (active)”. For `CC1(C)CCC2=C(O1)c1ccccc1C(=O)C2=O`, the AC50 was 31.6 µM (active). Take `C[N+](C)(C)CC#CCN1CCCC1=O`: the activity, negative = inhibition entry was “inactive”.

For the compound `CCCCN(CCCC)CCC(O)c1cc2c(Cl)cc(Cl)cc2c2cc(C(F)(F)F)ccc12` (centres undefined), the activity, negative = inhibition entry is “inactive”. On the same count and under the same terms, the result for `CN1CC[C@@]2(CCCN(C(=O)c3ccncc3)C2)C1` reads “inactive”; that for `C[C@@]12CC[C@H](O)C[C@@H]1CC[C@H]1[C@H]2CC[C@@]2(C)[C@@H](C3=CC(=O)OC3)CC[C@]12O`, “inactive”; that for `CCNC(=S)NC1CC2CCCC(C1)N2Cc1ccco1` (centres undefined), “inactive”. The same measure, in the same setting: the result for `O=C1/C(=C\c2ccccc2)C[C@@]2(O)[C@H]3Cc4ccc(O)c5c4[C@@]2(CCN3CC2CC2)[C@@H]1O5` reads “inactive”; that for `CCn1cc(C(=O)O)c(=O)c2cc3c(cc21)OCO3`, “inactive”. Same read-out and setting: the result for `COc1ccc2c(c1O)-c1cccc3c1[C@H](C2)N(C)CC3` reads “inactive”; that for `O=C(Cn1ncc2ccsc2c1=O)N1CCC2(CC1)OCCO2`, “inactive”. As for `CC(=O)[C@@H]1CC[C@@H]2[C@@H]3CC=C4C[C@H](OS(=O)(=O)O)CC[C@@]4(C)[C@H]3CC[C@]21C`, the activity, negative = inhibition result was “inactive”. As to `Cc1ccc(C2(c3ccc(C)c(O)c3C)CCN(C)CC2)c(C)c1O`, the activity, negative = inhibition was 7.08% [at 11.4 µM] (inactive). Consider `O=C(c1ccccc1)[C@H]1[C@H](c2ccccc2[N+](=O)[O-])N1C1CCCCC1` (some centres undefined), for which the activity, negative = inhibition was -9.93% [at 11.4 µM] (inactive). Same read-out and setting: the result for `N#C/C(=C\c1ccc(O)c(O)c1)C(N)=S` reads “inactive”.

On to `c1ccc(CCN2CCOCC2)nc1`, for which the activity, negative = inhibition is -0.553% [at 11.4 µM] (inactive).

Consider `CC(C)COc1ccc(C2(C#N)CC[N+](C)(C)CC2)cc1`, for which the activity, negative = inhibition entry is “inactive”. Still for that read-out and setting: the result for `O=C(O)CS(=O)(=O)C(c1ccccc1)c1ccccc1` reads -12.7% [at 11.4 µM] (inactive); that for `C=CCN1C(=O)NC(=O)/C(=C/c2cccn2C)C1=O`, “inactive”; that for `CN(C)Cc1c[nH]c2ccccc12`, “inactive”. For `CC(C)CN1CC2(CCN(C(=O)c3ccncc3)CC2)C1`, the activity, negative = inhibition entry was “inactive”.

On to `CO[C@@H](C)[C@](O)(C(=O)OCC1=CCN2CC[C@@H](O)[C@H]12)C(C)C`, for which the activity, negative = inhibition entry is “inactive”. In the case of `CC[N+](CC)(CC)CCOc1cccc(OCC[N+](CC)(CC)CC)c1OCC[N+](CC)(CC)CC`, the activity, negative = inhibition result is “inactive”. The same measure, in the same setting: to `CCC1(CCSC(=N)N)C(=O)NC(=O)NC1=O` belongs 12.6% [at 11.4 µM] (inactive); to `CCSCC[C@H](N)C(=O)O`, -1.99% [at 11.4 µM] (inactive); to `CC[C@H](C(=O)[C@H](C)[C@H](O)[C@H](C)CCc1ccc(C)c(O)c1C(=O)O)[C@H]1O[C@](CC)([C@@H]2CC[C@@](O)(CC)[C@H](C)O2)C[C@H]1C`, “inactive”. Turning to `C/C(=N\OC(=O)NC(C)C)c1sc(-c2ccc(Cl)cc2)nc1C`, the AC50 is 7.08 µM (active). Turning to `CN1C(=O)C(C2c3ccccc3C(=O)N2Cc2ccc([N+](=O)[O-])cc2)C(=O)N(C)C1=O` (centres undefined), the AC50 is 25.1 µM (active). In the case of `O=C(Nc1ccccc1)N1CC2(CCN(C(=O)Oc3ccccc3)CC2)C1`, the activity, negative = inhibition entry was “inactive”.

Consider `CN(C)C(=O)Oc1cc(OC(=O)N(C)C)cc([C@@H](O)CNC(C)(C)C)c1`, for which the activity, negative = inhibition entry is “inactive”. The same measure, in the same setting: to `Cc1c(OCC(F)(F)F)ccnc1CS(=O)c1nc2ccccc2[nH]1` (centres undefined) belongs -13.7% [at 25.6 µM] (inactive); to `CN1[C@@H]2CC[C@H]1CC(O[C@@H](c1ccccc1)c1ccc(Cl)cc1)C2` (some centres undefined), “inactive”; to `C[C@@]12CC[C@H](O)C[C@@H]1CC[C@H]1[C@@H]2C[C@@H](O)[C@]2(C)[C@@H](C3=CC(=O)OC3)CC[C@]12O`, “inactive”.

As to `CC(C)(C)CC(=O)NC(=S)Nc1ccccc1C(F)(F)F`, the AC50 was 2.51 µM (active). With `COc1cc2c(c(OC)c1OC)-c1ccc(O)c(=O)cc1[C@H](N)CC2`, the activity, negative = inhibition entry is “inactive”. The same measure, in the same setting: to `O=P(O)(O)CCP(=O)(O)O` belongs -4.93% [at 11.4 µM] (inactive). On the same count and under the same terms, to `C[C@H](CC(C#N)(c1ccccc1)c1ccccc1)N1CCCCC1` belongs 6.88% [at 11.4 µM] (inactive). As to `O=C(O)[C@H]1[O][Sb][O][C@@H](C(=O)O)C1O` (some centres undefined), the activity, negative = inhibition was 14.9% [at 11.4 µM] (inactive). Take `CCCCCCCCC(=O)NCc1ccc(O)c(OC)c1`: the AC50 is 3.16 µM (active). For `COCCCn1c(N)c(C(=O)Nc2sc3c(c2C(=O)OC)CCCC3)c2nc3ccccc3nc21`, the AC50 was 2.24 µM (active). Same read-out and setting: to `CCCCC1(CCCC)C(=O)NC(=Nc2cccc(C)c2)NC1=O` belongs 5.01 µM (active).

`C/C=C1\C[C@H](C)[C@@](O)(CO)C(=O)OCC2=CCN3CC[C@@H](OC1=O)[C@@H]23`: the activity, negative = inhibition result is “inactive”. `O=C(Nc1ccc(F)cc1F)c1cccnc1Oc1cccc(C(F)(F)F)c1`: the activity, negative = inhibition result was “inactive”. Regarding `CN1C(=O)CCS(=O)(=O)[C@H]1c1ccc(Cl)cc1`, the activity, negative = inhibition entry was “inactive”. Same read-out and setting: the result for `O=S(=O)(O)/C(=C\c1ccccc1)c1ccccc1` (tested in a mixture with another compound) reads -14.8% [at 11.4 µM] (inactive); that for `C[N+]12CCC(CC1)[C@@H](OC(=O)C(O)(c1ccccc1)c1ccccc1)C2`, “inactive”. For `Nc1nnnn1CCO`, the activity, negative = inhibition is -3.83% [at 11.4 µM] (inactive). `CC(C)C(=O)N1C2CCC1CC(O)(c1ccc(F)cc1)C2` (centres undefined): the activity, negative = inhibition entry is “inactive”.

Consider `Cc1nc2sccc2c(=O)n1-c1ccccc1Cl`, for which the activity, negative = inhibition entry was “inactive”. On the same count and under the same terms, to `Cc1ccc(S(=O)ON2CCC(C(=O)O)(c3ccccc3)CC2)cc1` (centres undefined) belongs 4.74% [at 11.4 µM] (inactive). Still for that read-out and setting: to `CC1=CC(=O)C2=C(C)C[C@@H](O)[C@@H]3[C@@H](OC(=O)[C@H]3C)[C@H]12` belongs “inactive”.

On to `Cc1ccc(N2C(=O)/C(=C/c3ccc(CN(CCC#N)S(C)(=O)=O)o3)C(=O)NC2=S)cc1C`, for which the AC50 was 12.6 µM (active). With `CC(O)(CS(=O)(=O)c1cccc(C(F)(F)F)c1)C(=O)Nc1ccc(C(F)(F)F)cc1` (centres undefined), the AC50 was 11.2 µM (active). Still for that read-out and setting: the result for `CCCCN1C(=O)/C(=C\c2ccco2)C(=O)N(CCc2ccccc2)C1=O` reads 7.94 µM (active). `COCC(=O)N1CCC2(CCCN(Cc3ccncc3)C2)CC1`: the AC50 is 5.01 µM (active). For the compound `CN(C)CCCc1c[nH]c2ccccc12`, the activity, negative = inhibition was -1.95% [at 11.4 µM] (inactive). Regarding `Nc1nc(N)c(N=Nc2ccc([As](=O)(O)O)c(O)c2)c(N)n1`, the activity, negative = inhibition is -7.93% [at 11.4 µM] (inactive). `C[C@H](N)Cc1c[nH]c2ccc(OCc3cccs3)cc12`: the activity, negative = inhibition entry was “inactive”. Turning to `Cc1ccc(S(=O)(=O)NCC2CCC(C(=O)N3CCC4(CC3)OCCO4)CC2)cc1` (centres undefined), the activity, negative = inhibition result is “inactive”.

`COc1cc(-c2ccc(=O)[nH]n2)ccc1OC(F)F`: the activity, negative = inhibition entry was “inactive”. Same read-out and setting: to `COc1ccc(CNC(=O)/C=C\c2ccc3[nH]cc(CCN(C)C)c3c2)cc1` belongs “inactive”. In the case of `COc1cc(OC)c(/C=C2/C(=O)Nc3ccccc32)c(OC)c1`, the AC50 was 25.1 µM (active). Consider `C=CCN1C[C@H](C)N([C@H](c2ccc(C(=O)N(CC)CC)cc2)c2cccc(O)c2)C[C@H]1C`, for which the AC50 was 3.98 µM (active). Consider `O=C(Oc1ccccc1)N1CCC[C@@]2(CCN(C(c3ccccc3)c3ccccc3)C2)C1`, for which the activity, negative = inhibition result is “inactive”. Still for that read-out and setting: to `O=C(Oc1ccccc1)N1CCC2(CCN(Cc3ccccc3)CC2)CC1` belongs “inactive”; to `CC(C)CN1CCC2(CC1)CCN(S(C)(=O)=O)CC2`, “inactive”. For `C[C@@]12C(=O)OC(=O)[C@]1(C)[C@H]1CC[C@@H]2O1`, the activity, negative = inhibition entry is “inactive”. The same measure, in the same setting: to `CC1=C(CC[C@H](C)CO)O[C@@H]2C[C@@H]3[C@H]4CC[C@H]5C[C@@H](O)CC[C@]5(C)[C@@H]4CC(=O)[C@@]3(C)[C@@H]12` belongs -6.29% [at 11.4 µM] (inactive); to `CN1CCC(c2c[nH]c3ccc(O)cc23)CC1`, “inactive”. On the same count and under the same terms, the result for `O=c1[nH]cnc2[nH]cc(CN3CCCCC3)c12` reads -6.24% [at 11.4 µM] (inactive); that for `Cc1nc2ccccc2c(=O)n1-n1cnnc1`, “inactive”; that for `N[C@@H]1C=CC=C(C(=O)O)C1`, “inactive”. Same read-out and setting: to `Cc1c2cc[n+](CCN3CCCCC3)cc2c(C)c2c1[nH]c1ccc(O)cc12` belongs 17.8% [at 11.4 µM] (inactive).
